An excerpt weighted towards active compounds, which were near 1.4% of everything screened.
VACV mCherry inh: inhibitors of vaccinia virus infection (mCherry reporter signal); Vaccinia virus mCherry reporter infection, fluorescence; 310,000 compounds, 0.63% hits; Potency, µM (doses to about 36.5 µM), for inactives: at the highest dose activity change, negative = inhibition, actives largely listed as inhibitors; calls by dose curve; tested in A549 cells; further: on the % scale 0 is the no-effect control and ±100 the full control effect; nearly all actives have a fitted effect of over 35% in size
Vaccinia Venus: inhibitors of vaccinia virus (Venus reporter); 330,000 compounds, 0.46% hits; Vaccinia virus Venus reporter expression, fluorescence; Potency, µM (doses to about 36.5 µM), for inactives: at the highest dose activity change, negative = inhibition, most hits filed as inhibitors; calls by dose curve; tested in A549 cells; further: on the % scale 0 is the no-effect control and ±100 the full control effect; nearly all actives have a fitted effect of over 30% in size
AmpC detergent: blocks E. coli AmpC beta-lactamase in detergent assay. AmpC hydrolysis of nitrocefin, absorbance 480 nm, 0.01% Triton. Potency, µM (highest dose often 114 µM), for the others: at the highest dose activity change, negative = inhibition, actives largely listed as inhibitors. 370,000 compounds, 0.041% hits. AID 485294;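 further: 0% = no-compound wells and -100% = no-enzyme wells; nearly all actives have a fitted effect of over 25% in size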
Target sequence (P00811 whole entry, looked up): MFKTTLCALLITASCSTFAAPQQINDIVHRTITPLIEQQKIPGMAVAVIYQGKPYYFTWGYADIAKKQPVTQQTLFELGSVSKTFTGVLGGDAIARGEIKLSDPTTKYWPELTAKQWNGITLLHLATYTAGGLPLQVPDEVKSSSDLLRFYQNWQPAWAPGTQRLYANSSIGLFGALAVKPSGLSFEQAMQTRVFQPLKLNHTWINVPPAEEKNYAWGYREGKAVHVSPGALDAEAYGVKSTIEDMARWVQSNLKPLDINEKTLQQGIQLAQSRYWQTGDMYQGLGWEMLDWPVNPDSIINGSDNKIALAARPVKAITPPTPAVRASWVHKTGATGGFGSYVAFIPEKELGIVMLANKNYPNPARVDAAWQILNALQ
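AmpC (5.3 nM in the dispensed reagent) in 20 mM phosphate pH 7.0 with 0.01% (detergent screen) or 0.0001% Triton X-100 was preincubated with compounds for 15 min at room temperature. Nitrocefin was then added from an 800 uM solution, and hydrolysis was followed at 480 nm.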
AmpC no deterg: AmpC beta-lactamase inhibition without detergent; P00811; AmpC nitrocefin hydrolysis, absorbance 480 nm, 0.0001% Triton; Potency, µM (titrated, usually from 57.1 µM), inactives show at the highest dose activity change, negative = inhibition, most hits filed as inhibitors; 330,000 compounds, 0.52% hits; AID 485341;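 further: plate controls were no compound for no effect and no enzyme for full effect; nearly all actives have a fitted effect of over 20% in size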
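AmpC (5.3 nM in the dispensed reagent) in 20 mM phosphate pH 7.0 with 0.01% (detergent screen) or 0.0001% Triton X-100 was preincubated with compounds for 15 min at room temperature. Nitrocefin was then added from an 800 uM solution, and hydrolysis was followed at 480 nm.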
AMA1-RON2 inh: inhibitors of Plasmodium falciparum AMA1-RON2 interaction. AlphaScreen AMA1-biotinylated RON2 peptide binding. Potency, µM (doses to about 58.2 µM), without a hit: top-dose activity change, negative = inhibition, most hits filed as inhibitors. 360,000 compounds, 0.2% hits. AID 720542;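 further: 0% = vehicle wells and -100% = peptide control; nearly all actives have a fitted effect of over 45% in size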
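AMA1 (3D7) with his tag at 25 nM final met compounds first, then biotinylated RON2 peptide at 25 nM; detection used donor plus acceptor beads, 10 µg/mL apiece, read by AlphaScreen after 30 min at room temperature.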
SARS PLP yeast: SARS-CoV PLP inhibition in yeast. S. cerevisiae expressing SARS-CoV PLpro, growth rescue. Potency, µM (highest dose often 32.9 µM), for the others: at the top dose activity, positive = growth rescue, hits mostly activators. 330,000 compounds, 0.19% hits; calls by dose curve; further: 0% is about no effect; nearly all actives have a fitted effect of over 55% in size
* hit, by the source's call; i = inactive; ? = inconclusive; · = not tested or not shown; [ ] = another dose, or the depositor's remark. Unless noted, the call rests on the fitted dose curve; in most records, active means well fitted curve in the direction sought with a large enough effect; inconclusive means small, poorly fitted or top-dose-only effect, or another doubt; inactive means no such curve, though single readings can be large; an effect the other way counts as inactive or inconclusive. Potency means the concentration at half of the fitted maximal effect.

SMILES	VACV mCherry inh	Vaccinia Venus	AmpC detergent	AmpC no deterg	AMA1-RON2 inh	SARS PLP yeast
O=C(/C=C/c1ccc(Br)cc1)c1ccc(NC2=NCCCS2)cc1	·	·	1%	14µM*	-28%	-10%
Cc1ccc(N(C)C(=O)N2CCN(c3ccccn3)CC2)cc1	i	-4%	?	10µM*	-2%	3%
CN(CC(=O)Nc1ccccc1Br)C(=O)c1ccc(-c2ccc(Cl)cc2)o1	i	-27%	-8%	60%	-6%	-3%
CN(C)c1ccc(/C=C/C(=O)c2cc(Cl)ccc2O)cc1	·	·	0%	-27%	14µM*	-2%
c1ccc(CNc2nc(-c3cccnc3)nc3ccccc23)cc1	·	·	-2%	-31%	-2%	-5%
CCN(Cc1ccccc1)S(=O)(=O)c1cc(C(=O)Nc2cc(Cl)cc(Cl)c2)ccc1F	-26%	?	13%	·	·	·
COC(=O)c1cc(C(=O)N2CCN(c3cccc(C)c3C)CC2)cc([N+](=O)[O-])c1	?	-24%	2%	48%	-7%	-1%
COc1ccc(C(=O)NNC(=S)NC(=O)c2ccc(OC)cc2)cc1	·	·	-12%	-35%	109%	-9%
C/C=C/c1cc(CN2CCN(c3ccc(OC)cc3)CC2)c(O)c(OC)c1	?	?	2%	82%	22µM*	0%
CCCCn1c(=N)n(CCOc2ccc(C)cc2)c2ccccc21	14µM*	?	?	34%	-7%	1%
CCn1c(SCC(=O)Nc2ccc3c(c2)OCO3)nc2c(c1=O)SC(C)C2 (stereo not drawn)	10%	-11%	-1%	2.8µM*	-1%	-20%
COc1ccc(/C(C)=N/OC/C(O)=C(\C#N)c2nc3ccccc3[nH]2)c(OC)c1	·	·	-12%	14µM*	82%	1%
O=[N+]([O-])c1ccc(O)c(/C=N/Nc2nn[nH]n2)c1	i	-9%	-7%	-16%	-94%	-4%
C[C@@H]1O[C@@H](O[C@H]2C[C@@H](O)[C@]3(CO)[C@H]4[C@H](O)C[C@]5(C)[C@@H](C6=CC(=O)OC6)CC[C@]5(O)[C@@H]4CC[C@]3(O)C2)[C@H](O)[C@H](O)[C@H]1O	0.5µM*	0.63µM*	?	-18%	-4%	-4%
O=C(NCC1Cc2cccc(-c3nccs3)c2O1)c1ccnc(Cl)c1 (stereo not drawn)	-10%	-25%	·	·	·	·
CC1CCCCC1NC(=O)Cc1ccc(S(=O)(=O)N2CCOCC2)s1 (stereo not drawn)	-13%	-6%	?	35µM*	9%	0%
COc1ccc(-n2nc([N+](=O)[O-])c(=NCCC3=CCCCC3)n2O)cc1	-4%	-12%	5%	2%	16µM*	-2%
Cc1oc(-c2ccc(Cl)cc2)nc1CN1CCC(C(=O)NCCCN2CCN(c3cccc(Cl)c3)CC2)CC1	?	14µM*	-7%	·	·	·
CCOC(=O)C1=C(C)NC(=S)NC1c1ccc(OC(=O)c2ccco2)cc1 (stereo not drawn)	-10%	-1%	3%	-29%	36%	-10%
Nc1c(S(=O)(=O)c2cccs2)c2nc3ccccc3nc2n1/N=C/c1cccc(O)c1	?	11µM*	-14%	-27%	-3%	-5%
OCCCNCc1cc2cc3c(cc2nc1N1CCN(c2cccc(Cl)c2)CC1)OCO3	-13%	-7%	·	·	·	·
CN(C)S(=O)(=O)c1cccc(NC(=O)c2cc(-c3cccs3)nc3ccccc23)c1	i	-10%	?	-28%	4%	12%
CCOC(=O)/C(=C\c1ccc(OC(F)F)cc1)C1=Nn2c(nnc2-c2ccc(Cl)cc2)SC1	?	13µM*	7%	5%	-5%	-21%
COc1ccc(/C=C/C(=O)c2ccc(O)cc2)cc1COc1ccc(F)cc1	i	3%	5%	11µM*	-8%	-4%
NC(=O)C1CCN(CC(=O)c2c[nH]c3ccc(F)cc23)CC1	-11%	-1%	10%	0.14µM*	-13%	2%
SMILES	VACV mCherry inh	Vaccinia Venus	AmpC detergent	AmpC no deterg	AMA1-RON2 inh	SARS PLP yeast
Cc1ccc(N2CCOCC2)c2c1C(=O)c1ccccc1C2=O	-15%	-22%	3%	120%	14µM*	-16%
CCCNC(=O)C1(C)CCCN(C(=O)c2cccnc2Oc2ccccc2)C1 (stereo not drawn)	4%	-2%	·	·	4%	·
O=[N+]([O-])c1cc(-c2nc(-c3ccccc3)no2)ccc1NCCc1ccccc1	-11%	3%	14%	·	·	·
COc1ccc(C(=O)NC(c2ccc(OC)c(OC)c2)c2cc(Cl)c3cccnc3c2O)cc1 (stereo not drawn)	4.5µM*	?	·	·	·	·
COc1cccc(C2CC(c3ccc(Cl)cc3)Nc3nc(N)nn32)c1 (stereo not drawn)	-5%	-7%	-12%	37%	0%	22%
Oc1ccc(C2C(c3ccccc3)=NN=C(c3ccc(Cl)cc3)N2O)c(O)c1 (stereo not drawn)	i	4%	?	25µM*	6%	13%
CCc1nc2ccc(C(=O)Nc3ccc(OC)c(OC)c3)cn2c1N(C)Cc1ccc(N(C)C)cc1	17%	2%	·	·	32µM*	·
Cc1ncc2c(c1CNC(=O)c1ccc3c(c1)OCO3)CCN(C(=O)c1cccc(-n3cccn3)c1)C2	-8%	-2%	·	·	·	·
COc1ccc2c(c1)-c1nc(-n3ncc(C(=O)N(C)CCO)c3C3CC3)ncc1CC2	-16%	-14%	·	·	·	·
CC(=O)Nc1ccc2c(c1)n(C)c(=O)n2C	-18%	-8%	1%	-20%	-4%	?
Clc1ncnc2c1oc1ccccc12	·	·	1%	0.28µM*	3%	-2%
COc1cc(OC)cc(C(=O)N[C@H](C(=O)OCC(=O)Nc2ccc(OC)c(OC)c2)C(C)C)c1	·	·	-11%	51%	-9%	-2%
COc1cc(/C=N\Nc2nncn2N)ccc1OC(C)=O	16µM*	20µM*	2%	-8%	37%	21%
Cc1nn(C)c(Cl)c1CN1CCOc2ccc(CN3CCC(Oc4cccnc4)CC3)cc2C1	-20%	-19%	·	·	·	·
Cc1ccc2nc(-c3ccc(SCC(=O)Nc4nc(C)cs4)nc3)[nH]c2c1	?	?	?	-10%	-12%	4%
C=CC(=O)Nc1cccc(N(C)c2ccnc(Nc3ccc(N4CCN(C)CC4)cc3)n2)c1	?	4.5µM*	·	·	22µM*	·
N#Cc1c(-c2ccccc2)cc(-c2ccco2)c(C#N)c1N	·	·	-5%	14µM*	·	4%
COc1cc(OC)cc(C(=O)Nc2ccc(-c3nc4ccccc4o3)cc2)c1	?	-24%	-5%	50%	-9%	3%
O=C(/C=C/c1ccc(F)cc1)NCC1Cc2cccc(-c3ncccn3)c2O1 (stereo not drawn)	-18%	-8%	·	·	·	·
